Results filed as inconclusive are left out. Where a call stands in place of a potency, no number is given. Activity calls are given as the source filed them. The call rests on the fitted dose curve; in most records, active means well fitted activation curve with a large enough effect; inconclusive means small, poorly fitted or top-dose-only effect; inactive means no such curve, though single readings can be large or run the other way.
experiment: qHTS assay for re-activators of p53 using a Luc reporter: Hit Validation with no p53 Expressed; settings: p53-null cells, luciferase reporter counter-screen; series mostly up to 46.1 µM
Outline: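 Without p53 expression, cells (1000/well, Opti-MEM + 10% FBS) were exposed 24 h at 37 deg C to compounds in a 1:5 series from 10 mM stock (top 46.1 µM in well). Luminescent signal read 10 min after Amplite addition; actives flag unspecific activation.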

Row | SMILES | Potency
1 | O=C(Nc1ccc2c(c1)CCC2)c1ccccc1F | inactive
2 | Cc1ccc(OCCN2CCOCC2)cc1C | inactive
3 | Cc1nn(-c2ccccc2)c(N2CCCC2)c1/C=N/NC(=O)c1cc(-c2ccccc2)nc2ccccc12 | inactive
4 | O=C(CCS(=O)(=O)c1ccccc1)Nc1nc2c(s1)CCCC2 | inactive
5 | CCN(CC)c1ccc2cc(-c3nc4ccccc4n3C)c(=O)oc2c1 | inactive
6 | O=C(OCC(=O)N1CCc2ccccc21)c1ccccc1[N+](=O)[O-] | inactive
7 | O=C(NCc1ccco1)c1noc2c1CCCC2 | inactive
8 | FC(F)(F)c1nnc2c(Sc3ccccn3)nc3ccccc3n12 | inactive
9 | COc1ccc(NC(=O)c2ccccc2)cc1 | inactive
10 | Cc1sc2nc(CSC(C)C(=O)Nc3ccccn3)[nH]c(=O)c2c1C (centres undefined) | inactive
11 | O=C(Nc1cccnc1Cl)c1cc(-c2ccccc2O)on1 | inactive
12 | Cc1ccc(NC(=O)/C=C/c2ccc([N+](=O)[O-])s2)c(C)c1 | inactive
13 | Cc1ccc(OCC(=O)c2cc(C)n(C)c2C)c([N+](=O)[O-])n1 | inactive
14 | O=C(Nc1nc2c(s1)CCCC2)C1COc2ccccc2O1 (centres undefined) | inactive
15 | COc1ccc(-c2nnc(-c3ccc(Br)o3)o2)cc1OC | inactive
16 | Cc1cc(NC(=O)c2cccc(COc3ccc(Br)cc3)c2)no1 | inactive
17 | COc1ccc(-n2nc([N+](=O)[O-])c(=NCc3ccco3)n2O)cc1 | inactive
18 | NNC(=O)c1cccc(COc2ccc(Br)cc2)c1 | inactive
19 | COc1cc(/C=C/C(=O)N2C(=O)c3cccc(N)c3C2=O)cc(OC)c1OC | inactive
20 | CCCCc1ccc(NC(=S)Nc2ccc(Nc3ccc(OC)cc3)cc2)cc1 | inactive

Row | SMILES | Potency
21 | COc1ccnc(CSC(N)=Nc2ccccc2OC)c1 | inactive
22 | CCOc1ccc(NS(=O)(=O)c2ccc(C(=O)NC3CCN(Cc4ccccc4)CC3)cc2)cc1 | inactive
23 | COc1ccc(CCC(C)NCC(C)c2ccccc2)cc1 (centres undefined) | inactive
24 | CC(C)(C)c1ccc(NC(=O)COC(=O)c2ccc(NS(=O)(=O)c3ccc(F)c(F)c3)cc2)cc1 | inactive
25 | CCOC(=O)c1ccc2ncc(C(=O)OCC)c(NCc3ccco3)c2c1 | inactive
26 | Cc1ccc(C(=O)NC(=C(Cl)Cl)S(=O)(=O)c2ccccc2)cc1 | inactive
27 | CN1CCN(C2=C(Cl)C(=O)N(Cc3ccccc3)C2=O)CC1 | inactive
28 | Cc1cc(Br)c(S(=O)(=O)NCCN2CCOCC2)cc1C | inactive
29 | Cc1ccc(NC(=O)CCN2C(=O)c3cccc([N+](=O)[O-])c3C2=O)c(Br)c1 | inactive
30 | O=C(N/N=C/C1C(c2ccccc2)C1(Cl)Cl)c1cccc(Cl)c1 (centres undefined) | inactive
31 | O=C(Nc1ccc2ccccc2c1)c1ccc(Cl)cc1Cl | inactive
32 | O=C(NCC1CCCO1)c1ccc(NC(=O)c2cccc([N+](=O)[O-])c2)cc1 (centres undefined) | inactive
33 | O=C(NCCC1=CCCCC1)c1ccc([N+](=O)[O-])cc1 | inactive
34 | COc1ccc2oc(C(=O)OCC(=O)NCCN3C(=O)CSC3=O)c(C)c2c1 | inactive
35 | Cc1ccc(C(=O)Nc2cnc3sc(C)nn3c2=O)cc1 | inactive
36 | Cc1ccc(C2C(C#N)=C(N)Oc3cc4c(cc32)OCO4)cc1 (centres undefined) | inactive
37 | Cc1ccc(-c2nnc(Oc3cccc(C)c3)c3ccccc23)cc1 | inactive
38 | C=CCn1c(SCC(=O)Nc2ccc(-c3nc4ccc(C)cc4s3)cc2)nnc1-c1ccccc1 | inactive
39 | CCN1CCN(/C=N/c2nc3c(s2)CCCC3)CC1 | inactive

— PubChem BioAssay AID624331 (National Center for Advancing Translational Sciences (NCATS), 2012)
